Design in all cases: scale not given: direction of the effect not stated beside the values
The target of assay [1] is Protein translocase subunit SecA (Escherichia coli (strain K12)) (UniProt P10408). Kind of assay: Assay to Identify E. coli SecA ATPase Inhibitors. The following applies: 30 µM. The format is functional.
Assay [2] addresses T1, Ubiquitin-activating enzyme e1, putative (Leishmania donovani (strain BPK282A1)) (UniProt E9BSI1).
T1 sequence (whole entry): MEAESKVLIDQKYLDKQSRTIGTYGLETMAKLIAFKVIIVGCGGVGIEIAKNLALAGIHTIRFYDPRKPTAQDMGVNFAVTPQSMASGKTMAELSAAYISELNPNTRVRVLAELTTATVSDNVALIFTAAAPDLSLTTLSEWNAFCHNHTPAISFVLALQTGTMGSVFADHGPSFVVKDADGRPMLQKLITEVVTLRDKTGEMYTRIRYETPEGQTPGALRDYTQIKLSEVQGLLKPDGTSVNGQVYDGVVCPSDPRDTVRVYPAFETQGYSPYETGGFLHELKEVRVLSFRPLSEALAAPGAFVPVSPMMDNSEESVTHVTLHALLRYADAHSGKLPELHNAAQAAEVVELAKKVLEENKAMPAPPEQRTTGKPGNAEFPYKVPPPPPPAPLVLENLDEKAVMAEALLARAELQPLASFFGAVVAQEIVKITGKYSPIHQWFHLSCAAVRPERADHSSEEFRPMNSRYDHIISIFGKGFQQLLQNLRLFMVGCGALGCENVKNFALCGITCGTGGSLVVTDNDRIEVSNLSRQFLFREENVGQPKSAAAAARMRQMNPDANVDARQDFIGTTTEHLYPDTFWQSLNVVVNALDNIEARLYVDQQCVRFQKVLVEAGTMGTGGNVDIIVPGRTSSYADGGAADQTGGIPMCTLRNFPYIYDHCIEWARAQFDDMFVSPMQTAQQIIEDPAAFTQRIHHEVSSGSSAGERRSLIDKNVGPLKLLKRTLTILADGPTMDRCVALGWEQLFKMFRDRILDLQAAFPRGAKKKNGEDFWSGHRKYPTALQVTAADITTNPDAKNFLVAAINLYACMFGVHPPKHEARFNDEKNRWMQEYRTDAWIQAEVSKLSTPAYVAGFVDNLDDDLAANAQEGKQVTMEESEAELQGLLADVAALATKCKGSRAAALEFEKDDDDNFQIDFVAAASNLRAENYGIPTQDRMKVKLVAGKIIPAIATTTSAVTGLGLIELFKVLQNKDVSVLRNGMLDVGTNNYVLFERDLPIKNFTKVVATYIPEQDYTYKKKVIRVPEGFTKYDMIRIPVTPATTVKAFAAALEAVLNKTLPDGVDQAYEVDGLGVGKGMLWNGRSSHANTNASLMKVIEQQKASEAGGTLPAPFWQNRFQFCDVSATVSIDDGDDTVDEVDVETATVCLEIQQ
Nature of the assay: Leishmania donovani Ubiquitin Activating Enzyme (LdE1). In kind it is functional. Conditions: 30 µM.

In assay [3] the target is Sialic acid-binding Ig-like lectin 9 (Homo sapiens) (UniProt Q9Y336). Nature of the assay: Hs-Siglec9 ALPHAscreen SOP 20170721. The following applies: 10 µM. Background: Bead proximity is the source of the signal in Alpha formats.
Chain of Sialic acid-binding Ig-like lectin 9 (Homo sapiens) (Q9Y336 whole entry): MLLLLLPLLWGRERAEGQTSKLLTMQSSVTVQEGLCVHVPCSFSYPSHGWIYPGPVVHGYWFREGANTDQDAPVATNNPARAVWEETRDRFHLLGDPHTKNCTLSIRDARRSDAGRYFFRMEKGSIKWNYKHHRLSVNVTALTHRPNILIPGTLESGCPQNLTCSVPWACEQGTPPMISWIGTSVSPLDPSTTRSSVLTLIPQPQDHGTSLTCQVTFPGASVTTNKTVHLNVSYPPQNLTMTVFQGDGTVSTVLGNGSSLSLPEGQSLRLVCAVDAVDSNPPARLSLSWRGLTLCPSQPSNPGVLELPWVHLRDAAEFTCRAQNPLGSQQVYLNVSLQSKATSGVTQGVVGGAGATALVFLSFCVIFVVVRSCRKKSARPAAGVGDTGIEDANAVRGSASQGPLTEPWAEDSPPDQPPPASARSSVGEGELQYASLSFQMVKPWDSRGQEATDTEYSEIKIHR
A further assay deals with Trypanosoma cruzi. Nature of the assay: Trypanosoma cruzi phosphomannomutase and mannose-1-phosphate guanylyltransferase assay. In kind it is functional. Conditions: 10 µM.
For assay [4], the target named is T2, Arginase-2, mitochondrial (Homo sapiens) (UniProt P78540).
T2 sequence (whole entry): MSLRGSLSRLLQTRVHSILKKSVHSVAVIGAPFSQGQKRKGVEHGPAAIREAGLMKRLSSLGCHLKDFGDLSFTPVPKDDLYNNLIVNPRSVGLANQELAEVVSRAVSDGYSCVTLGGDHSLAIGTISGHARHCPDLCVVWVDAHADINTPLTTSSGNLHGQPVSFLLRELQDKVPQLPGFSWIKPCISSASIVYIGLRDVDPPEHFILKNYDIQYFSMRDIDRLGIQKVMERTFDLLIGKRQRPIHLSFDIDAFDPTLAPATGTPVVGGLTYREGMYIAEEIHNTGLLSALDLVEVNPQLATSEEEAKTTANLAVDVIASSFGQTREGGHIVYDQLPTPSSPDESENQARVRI
Nature of the assay: in vitro enzyme assay to detect the production of urea directly proportional to the activity of Arginase II. Note: in the data most compounds retested in dose-response had high values. The format is functional. The following applies: 33.3 µM.

The target of assay [5] is T3, Proteasome subunit beta (Trypanosoma cruzi) (UniProt O96673).
T3 sequence (whole entry): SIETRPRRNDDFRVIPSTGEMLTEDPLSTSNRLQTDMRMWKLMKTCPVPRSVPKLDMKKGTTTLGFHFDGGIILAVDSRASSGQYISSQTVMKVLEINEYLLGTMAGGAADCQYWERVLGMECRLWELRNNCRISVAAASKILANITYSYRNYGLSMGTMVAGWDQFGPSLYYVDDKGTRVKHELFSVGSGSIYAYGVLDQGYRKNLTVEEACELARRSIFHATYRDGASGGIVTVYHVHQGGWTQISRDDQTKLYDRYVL
Nature of the assay: Trypanosoma cruzi proteasome chymotrypsin-like activity (TcProtChymo) assay. Note: in the data most compounds retested in dose-response had high values. The format is functional. The following applies: 9.37 µM.

The species entered for another assay is Homo sapiens. Kind of assay: To identify inhibition of the IFN signalling (Jak-Stat) pathway via expression of an eGFP reporter gene under the control of an IFN-stimulated response element (ISRE) containing MxA promoter. The format is functional. The following applies: 30 µM. (In general: In a reporter assay the amount or activity of a reporter protein is the signal.)

Assay [6] deals with T4, Tyrosyl-tRNA synthetase, putative (Trypanosoma cruzi (strain CL Brener)) (UniProt Q4DSP6).
T4 sequence (whole entry): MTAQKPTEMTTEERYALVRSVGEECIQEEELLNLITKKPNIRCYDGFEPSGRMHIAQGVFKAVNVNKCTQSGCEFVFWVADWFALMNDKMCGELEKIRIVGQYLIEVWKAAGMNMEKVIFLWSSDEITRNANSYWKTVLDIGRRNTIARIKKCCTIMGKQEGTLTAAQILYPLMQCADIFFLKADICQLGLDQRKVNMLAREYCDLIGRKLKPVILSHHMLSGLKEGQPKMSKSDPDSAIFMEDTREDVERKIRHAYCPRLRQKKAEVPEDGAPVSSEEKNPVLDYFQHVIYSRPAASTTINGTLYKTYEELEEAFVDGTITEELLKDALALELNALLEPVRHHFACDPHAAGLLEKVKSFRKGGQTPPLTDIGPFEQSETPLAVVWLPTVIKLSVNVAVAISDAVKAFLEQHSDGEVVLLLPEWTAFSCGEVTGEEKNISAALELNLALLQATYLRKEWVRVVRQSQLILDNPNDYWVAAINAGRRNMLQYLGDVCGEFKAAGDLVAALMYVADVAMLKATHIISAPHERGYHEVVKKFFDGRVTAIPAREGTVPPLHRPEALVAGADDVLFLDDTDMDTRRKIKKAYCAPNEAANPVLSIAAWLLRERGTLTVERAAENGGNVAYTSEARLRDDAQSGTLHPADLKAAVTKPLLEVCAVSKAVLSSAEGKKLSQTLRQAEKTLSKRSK
Nature of the assay: Trypanosoma cruzi tyrosyl tRNA synthetase (TcYRS) _High Tyrosine SOP. Note: in the data most compounds retested in dose-response had high values. The format is functional. Conditions: 30 µM.

Assay [7] deals with T4, Tyrosyl-tRNA synthetase, putative (Trypanosoma cruzi (strain CL Brener)). Nature of the assay: Trypanosoma cruzi tyrosyl tRNA synthetase (TcYRS) SOP. Conditions: 30 µM. In kind it is functional.
The target of assay [8] is Chromo domain-containing protein 1 (Saccharomyces cerevisiae (strain ATCC 204508 / S288c) (Baker's yeast)) (UniProt P32657). Nature of the assay: ScCHD-1 Enzyme Inhibition Assay. Note: in the data most compounds retested in dose-response had high values. In kind it is functional. The following applies: 30 µM.
Chain of Chromo domain-containing protein 1 (Saccharomyces cerevisiae (strain ATCC 204508 / S288c) (Baker's yeast)) (P32657 whole entry, the tested form may be a part): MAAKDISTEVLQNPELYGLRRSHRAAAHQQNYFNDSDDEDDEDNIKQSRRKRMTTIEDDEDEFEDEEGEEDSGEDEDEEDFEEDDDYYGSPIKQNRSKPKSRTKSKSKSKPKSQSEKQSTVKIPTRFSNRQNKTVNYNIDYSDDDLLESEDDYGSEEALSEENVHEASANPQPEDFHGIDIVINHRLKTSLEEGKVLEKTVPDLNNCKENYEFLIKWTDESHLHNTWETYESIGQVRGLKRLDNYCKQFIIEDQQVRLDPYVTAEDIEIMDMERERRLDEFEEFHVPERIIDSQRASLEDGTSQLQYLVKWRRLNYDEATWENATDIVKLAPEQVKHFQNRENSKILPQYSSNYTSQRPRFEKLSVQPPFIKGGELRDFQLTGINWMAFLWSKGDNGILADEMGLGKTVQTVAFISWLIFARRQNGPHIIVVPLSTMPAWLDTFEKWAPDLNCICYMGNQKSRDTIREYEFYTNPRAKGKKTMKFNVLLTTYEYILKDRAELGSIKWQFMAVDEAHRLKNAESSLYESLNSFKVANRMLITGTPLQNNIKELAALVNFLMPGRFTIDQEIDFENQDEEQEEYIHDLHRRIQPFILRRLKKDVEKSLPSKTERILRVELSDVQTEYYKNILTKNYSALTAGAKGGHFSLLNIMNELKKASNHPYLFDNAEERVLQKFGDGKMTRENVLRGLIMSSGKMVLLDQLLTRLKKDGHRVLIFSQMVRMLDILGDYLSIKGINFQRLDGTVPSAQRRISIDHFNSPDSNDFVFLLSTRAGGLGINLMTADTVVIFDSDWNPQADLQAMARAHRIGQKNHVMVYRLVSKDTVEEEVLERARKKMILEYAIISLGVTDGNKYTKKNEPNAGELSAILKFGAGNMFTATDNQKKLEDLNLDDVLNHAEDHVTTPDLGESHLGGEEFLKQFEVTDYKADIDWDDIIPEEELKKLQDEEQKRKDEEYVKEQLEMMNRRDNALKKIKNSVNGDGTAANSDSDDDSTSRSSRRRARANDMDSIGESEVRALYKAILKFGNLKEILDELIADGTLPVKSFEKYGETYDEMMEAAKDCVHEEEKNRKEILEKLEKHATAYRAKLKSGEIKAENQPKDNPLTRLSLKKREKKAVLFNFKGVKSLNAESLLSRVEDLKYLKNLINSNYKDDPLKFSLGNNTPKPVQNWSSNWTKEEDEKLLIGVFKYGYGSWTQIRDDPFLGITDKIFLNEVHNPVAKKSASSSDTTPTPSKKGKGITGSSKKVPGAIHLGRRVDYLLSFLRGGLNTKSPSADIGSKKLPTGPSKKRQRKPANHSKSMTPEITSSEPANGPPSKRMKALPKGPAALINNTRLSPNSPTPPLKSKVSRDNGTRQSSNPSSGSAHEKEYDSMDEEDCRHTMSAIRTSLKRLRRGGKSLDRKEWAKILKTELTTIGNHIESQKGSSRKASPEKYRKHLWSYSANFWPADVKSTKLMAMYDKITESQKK

For some of these results: Potency and affinity values are given separately.

Chain of Protein translocase subunit SecA (Escherichia coli (strain K12)) (P10408 whole entry): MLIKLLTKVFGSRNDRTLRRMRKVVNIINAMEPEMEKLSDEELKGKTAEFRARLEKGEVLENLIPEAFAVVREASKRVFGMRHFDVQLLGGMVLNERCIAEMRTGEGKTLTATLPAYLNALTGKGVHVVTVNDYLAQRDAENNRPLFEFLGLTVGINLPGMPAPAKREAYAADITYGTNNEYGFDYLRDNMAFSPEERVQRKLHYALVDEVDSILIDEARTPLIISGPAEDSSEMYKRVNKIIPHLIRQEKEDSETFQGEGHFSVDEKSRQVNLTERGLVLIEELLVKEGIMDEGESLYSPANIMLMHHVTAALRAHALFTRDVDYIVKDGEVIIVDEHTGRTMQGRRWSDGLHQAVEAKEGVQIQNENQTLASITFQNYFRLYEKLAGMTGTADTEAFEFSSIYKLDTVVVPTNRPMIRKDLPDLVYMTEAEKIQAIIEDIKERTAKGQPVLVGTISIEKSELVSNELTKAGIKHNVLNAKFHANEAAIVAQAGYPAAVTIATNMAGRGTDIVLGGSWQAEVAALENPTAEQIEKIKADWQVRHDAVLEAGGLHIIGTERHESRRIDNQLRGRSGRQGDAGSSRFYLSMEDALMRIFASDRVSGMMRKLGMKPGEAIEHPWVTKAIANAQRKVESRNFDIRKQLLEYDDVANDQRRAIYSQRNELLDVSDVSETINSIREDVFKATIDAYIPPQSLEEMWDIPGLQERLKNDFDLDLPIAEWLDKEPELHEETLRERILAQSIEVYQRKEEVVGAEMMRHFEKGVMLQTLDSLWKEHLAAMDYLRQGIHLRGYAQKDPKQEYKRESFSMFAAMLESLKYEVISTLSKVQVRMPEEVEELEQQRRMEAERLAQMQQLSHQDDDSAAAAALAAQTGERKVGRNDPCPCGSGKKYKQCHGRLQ

Consider `CCO[C@@H]1CO[C@@]2(CCCN(S(=O)(=O)c3cccnc3)C2)C1`, for which the Percent Effect in [1] is -2.66%; in [2], 11.7%; in [3], -9.59%; in the assay on Trypanosoma cruzi, -4.97%; in assay [4] it was 3.64%; in [5] it was 18.3%. In addition, the Percent Effect in the assay filed under Homo sapiens came to 6.27%; in assay [6], 5.79%; in [7] it was 5.13%; in assay [8] it was 2.99%.

On to `Fc1ccc(-c2n[nH]cc2-c2ccnc(NCCN3CCCC3)n2)cc1`, for which the Percent Effect in assay [1] was -1.15%; in assay [2], 8%; in [3], -4.6%; in the assay on Trypanosoma cruzi, -8.23%; in assay [4], -7.98%; in [5], 15.3%. In addition, the Percent Effect in the assay filed under Homo sapiens was 5.44%; in assay [6], -5.79%; in [7], 0%; in assay [8], -21.2%.

On to `COCCC(=O)N1CCCC2(CCC(=O)N2CCOC)CC1` (stereo not given), for which the Percent Effect in assay [1] was -2.63%; in assay [2] it was 11.7%; in assay [3] it was -2.38%; in the assay with Trypanosoma cruzi, -4.13%; in [4], 4.57%; in assay [5], -1.97%. In addition, the Percent Effect is 11.1% in the assay filed under Homo sapiens, 2.9% in assay [6], 2.5% in [7] and -3.46% in assay [8].

Take `CCN1CCN(c2ccc(CNC(=O)c3c(C)noc3C)cn2)CC1`: the Percent Effect in [1] was -1.13%; in assay [2] it was 21.3%; in assay [3], -5.5%; in the assay with Trypanosoma cruzi it was 3.01%; in [4], 2.66%; in assay [5], 23.8%. Besides, the Percent Effect was 1.82% in the assay listed under Homo sapiens, 1.58% in assay [6], 15.4% in [7] and -14.6% in assay [8].

With `CS(=O)(=O)N1CCC2(CC1)CC(CC(=O)N1CCCC1)c1ccccc12` (stereo not given), the Percent Effect is -6.42% in assay [1]; 6.49% in [2]; 10.4% in assay [3]; -2.43% in the assay with Trypanosoma cruzi; -5.67% in [4]; 2.21% in [5]. The Percent Effect in the assay filed under Homo sapiens was -5.9%; in assay [6], 1.58%; in [7], -7.69%; in assay [8], 2.73%.

As for `Cc1ccc(N2CCC3(CCN(C(N)=O)CC3)CC2)nn1`, the Percent Effect was -4.59% in assay [1]; 1.3% in assay [2]; -5.12% in assay [3]; -8.47% in the assay with Trypanosoma cruzi; 3.64% in [4]; 13.5% in assay [5]. The Percent Effect was 5.72% in the assay listed under Homo sapiens, 1.58% in assay [6], 0% in [7] and -0.155% in assay [8].

As to `OC(COc1ccccc1)CN1CCc2c(ncn2C2CC2)C1` (stereo not given), the Percent Effect in assay [1] was -6.24%; in assay [2], 8%; in [3], 5.27%; in the assay on Trypanosoma cruzi it was -6.02%; in assay [4], -1.77%; in assay [5], 3.65%. Besides, the Percent Effect in the assay listed under Homo sapiens is 15.6%; in [6] it was 5.79%; in assay [7], 7.69%; in [8], -12.1%.

On to `Cc1cnn(CC2CCCCN2CCCS(N)(=O)=O)c1` (stereo not given), for which the Percent Effect in [1] was -1.01%; in [2], 21.3%; in assay [3], -1.72%; in the assay on Trypanosoma cruzi it was -2.01%; in assay [4], 3.55%; in [5], 11.3%. Besides, the Percent Effect was 8.53% in the assay filed under Homo sapiens, 5.79% in assay [6], -2.56% in [7] and -12.4% in assay [8].

Take `CCn1cc(NC(=O)NCc2ccc3c(c2)OCCO3)cn1`: the Percent Effect is -3.41% in assay [1]; 20.8% in assay [2]; 4.42% in assay [3]; -2.98% with Trypanosoma cruzi; 4.3% in assay [4]; 7.37% in assay [5]. Moreover, the Percent Effect in the assay filed under Homo sapiens is 12.6%; in assay [6] it was 11.8%; in assay [7] it was 21.2%; in assay [8], -7.59%.

As for `Cc1ncsc1C(=O)N(Cc1cccnc1)C1CC1`, the Percent Effect in assay [1] is -0.351%; in [2], 2.56%; in assay [3] it was 10%; with Trypanosoma cruzi it was 5.92%; in assay [4], 4.1%; in assay [5], -1.45%. Further, the Percent Effect was 16.3% in the assay filed under Homo sapiens, 1.44% in [6], 8.43% in assay [7] and -2.14% in [8].

Consider `CN(C)C(=O)[C@@H]1CCO[C@@H]2CCN(Cc3ccc4c(c3)OCO4)C[C@@H]21`, for which the Percent Effect in assay [1] was -3.73%; in [2], 11.7%; in assay [3] it was -6.65%; in the assay on Trypanosoma cruzi, 7.5%; in assay [4], -4.86%; in assay [5], 10.9%. Moreover, the Percent Effect in the assay listed under Homo sapiens is 0.999%; in assay [6], 3.68%; in assay [7], 2.56%; in assay [8], 2.41%.

For the compound `Cc1cnn(C(C)C2CC2)c1NC(=O)c1ccncc1` (stereo not given), the Percent Effect in [1] was -9.84%; in [2] it was -5.41%; in assay [3], -2.58%; in the assay on Trypanosoma cruzi, -1.26%; in assay [4], 1.75%; in assay [5] it was 5.82%. Moreover, the Percent Effect is -1.9% in the assay filed under Homo sapiens, -1.6% in assay [6], 0% in assay [7] and -0.204% in assay [8].

`CCc1noc(C(C)N2CCN(Cc3nnc(C4CC4)o3)CC2)n1` (stereo not given): the Percent Effect in [1] was -3.4%; in assay [2], 2.67%; in [3], -2.35%; with Trypanosoma cruzi, 0.402%; in assay [4], -1.77%; in assay [5], -3.31%. For the same compound, the Percent Effect in the assay listed under Homo sapiens was -5.04%; in assay [6] it was 0.526%; in assay [7], 0%; in assay [8], -5.5%.

(Values after ChEMBL document CHEMBL3988442, “University of Dundee, Small-Polar-MMV Screening Library” (2021).)
